The entries come from a sample that favours hits as a whole.
BL2 CD40 inh – CD40 pathway inhibition in BL2 cells; BL2 NF-kB luciferase reporter, CD40L-induced, 4 h; inhibition, % at 10 µM; hit rate 0.94% among 83,000;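 active means mean inhibition of at least 50% with a set share of replicates also reaching that level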
Of the large screens only hits and unclear results are named; the others gave an inactive call; ! = not confirmed by another sample; [ ] = dose if it differs, or a comment.

O=C(O)c1ccc2c3c(cccc13)C(=O)N(c1cccc3ccccc13)C2=O	none
COc1ccc2[nH]c(=O)c3c(c2c1)OC(C)(C)C=C3	BL2 CD40 inh 38
O=C(Nc1cc(=O)[nH]c2nc(-c3ccc(Cl)cc3)nn12)c1ccccc1	none
Cc1ccccc1OCC(=O)Nc1ccc2c(c1)Cc1ccccc1-2	none
O=C(NCC(F)(F)F)[C@@H]1[C@@H](CO)[C@@H]2Cn3c(ccc(-c4cccnc4)c3=O)[C@H]1N2Cc1ccccc1	none
C[C@@H]1CN([C@H](C)CO)C(=O)CCCn2cc(nn2)CO[C@@H]1CN(C)C(=O)Nc1ccc(C(F)(F)F)cc1	none
CC(=O)c1ccc(N2CCN(C(=O)Cc3cccs3)CC2)cc1	none
O=C(O)c1cccnc1SCCc1ccccc1	none
COc1ccc(NC(=O)c2ccccc2NC(=O)c2ccco2)cc1	none
Cn1c(=O)c(C(=O)c2ccccc2)c(O)c2ccccc21	none
CC(C)NC(=O)N1C[C@H]2[C@@H](c3ccccc31)[C@H](CO)N2C(=O)c1ccc(F)cc1	none
O=C(Nc1ccc2c(c1)[C@H]1C[C@@H](CC(=O)N3CCOCC3)O[C@@H](CO)[C@H]1O2)Nc1ccccc1F	none
N#Cc1cccc(-c2ccc(C3[C@H]4CNC[C@@H]3N4Cc3ccc4c(c3)OCO4)cc2)c1 (stereo not given in full)	BL2 CD40 inh 74!
CC(C)C#Cc1ccc([C@@H]2[C@@H](C#N)N(C(=O)c3ccccn3)[C@@H]2CO)cc1	none
CN1c2ccc(-c3cccc(C#N)c3)cc2[C@H]2[C@H](CCN2C(=O)C2CCC2)[C@H]1CO	none
CCc1cnc(N2[C@H](C#N)[C@@H](c3ccc(C#Cc4ccccc4F)cc3)[C@H]2CO)s1	none
CCCC#Cc1ccc([C@H]2[C@@H](CO)N(S(=O)(=O)c3cccc(F)c3)[C@H]2C#N)cc1	none
C[C@@H]1CN([C@H](C)CO)C(=O)c2cc(NC(=O)Nc3ccc(C(F)(F)F)cc3)ccc2O[C@@H](C)CCCCO[C@@H]1CN(C)CC1CCCCC1	none
CCCNC(=O)N1[C@H](C#N)[C@H](c2ccc(-c3ccc(C(=O)N(C)C)cc3)cc2)[C@@H]1CO	none
O=C(C[C@@H]1C[C@H]2c3cc(NC(=O)CC4CC4)ccc3O[C@H]2[C@H](CO)O1)NCC1CC1	none
CCCNC(=O)[C@@H]1N[C@@H]2c3ccc(-c4cccc(F)c4)c(=O)n3C[C@@H]2[C@H]1CO	none
C[C@H]1CN([C@@H](C)CO)C(=O)Cc2cc(NS(=O)(=O)c3ccc(F)cc3)ccc2O[C@H]1CN(C)Cc1ccncc1	none
CCN(CC)CC(C)(C)C(=O)/C=C/c1ccc(/C=C/C(=O)C(C)(C)CN(CC)CC)cc1	BL2 CD40 inh 75
C/C=C/c1ccc([C@H]2[C@H](CO)N(C(=O)CN(C)C)C23CN(C(=O)C2CCOCC2)C3)cc1	none
N#C[C@@H]1[C@H](c2ccc(C#Cc3ccccc3F)cc2)[C@@H](CO)N1C(=O)C1CCCC1	BL2 CD40 inh 94.2
N#C[C@@H]1[C@@H](c2ccc(C#Cc3ccccc3F)cc2)[C@@H](CO)N1C(=O)C1CC1	none
C[C@@H]1CN([C@@H](C)CO)C(=O)c2cccc(NS(=O)(=O)c3cn(C)cn3)c2O[C@H]1CN(C)C(=O)Nc1ccc(F)cc1	none
CCCNC(=O)N1[C@H](C#N)[C@@H](c2ccccc2-c2ccc(C)cc2)[C@@H]1CO	none
CCC(=O)N1[C@H](CO)[C@@H](c2ccccc2)[C@H]1CN(C(C)C)S(C)(=O)=O	none
N#Cc1cnc(Nc2nc3ccccc3o2)nc1-c1ccccc1	none
CO[C@@H]1CN(C)C(=O)c2ccc(NC(=O)C3CCC3)cc2OC[C@@H](C)N(Cc2cccnc2)C[C@@H]1C	none
CC(=O)NC[C@H]1[C@@H](c2ccc(C3=CCCC3)cc2)[C@@H](CO)N1C(=O)C1CC1	none
COc1ccc(OC)c2c(=S)c3ccccc3[nH]c12	BL2 CD40 inh active[25 µM]
O=C(Nc1ccccc1)NC1CC(C(=O)O)Nc2cc(Cl)cc(Cl)c21 (stereo not given)	none
COCCNC(=O)C[C@H]1CC[C@@H]2[C@@H](COc3ccc(NC(=O)Nc4cccc(F)c4)cc3C(=O)N2C)O1	none
CC(=O)NCCc1ccc(C(=O)COC(=O)c2ccco2)cc1	none
COc1ccccc1NC(=O)N1C[C@@H]2N[C@H](C1)C2c1ccc(-c2cccc(C(=O)N(C)C)c2)cc1 (stereo not given in full)	none
Cc1ccnc(Nc2nc3ccccc3o2)n1	BL2 CD40 inh 68
COc1cccc(-c2ccc([C@H]3[C@@H](CO)N4CCCCN(C(=O)c5ccc6c(c5)OCO6)C[C@H]34)cc2)c1	none
O=C(Nc1ncccc1O)c1ccc(OCC2CCCO2)cc1 (stereo not given)	none
Cn1c(-c2ccccc2)c(C(=O)CCl)c2ccccc21	BL2 CD40 inh 71
C[C@H](CO)N1C[C@H](C)[C@H](CN(C)Cc2cccc(C(=O)O)c2)OCc2ccccc2-c2c(n(C)c3ccccc23)C1=O	none
C[C@@H]1CN([C@H](C)CO)C(=O)Cc2cc(NS(=O)(=O)c3ccc(F)cc3)ccc2O[C@H]1CN(C)Cc1ccncc1	none
CC(C)NC(=O)Nc1ccc2c(c1)C(=O)N(C)C[C@H](C)[C@H](CN(C)C(=O)OC(C)(C)C)O2	none
C[C@@H]1CN([C@@H](C)CO)C(=O)c2c(c3ccccc3n2C)-c2ccccc2CO[C@H]1CN(C)Cc1cccc(C(=O)Nc2ccccc2N)c1	BL2 CD40 inh 60[25 µM]
O=C(Nc1nc2ccccc2s1)c1ccc(F)cc1	none
C[C@@H]1COCn2nncc2CC[C@@H](Cc2ccccc2)C(=O)N1	none
C[C@H]1CN([C@@H](C)CO)C(=O)c2cc(NC(=O)Nc3ccc(C(F)(F)F)cc3)ccc2O[C@H]1CN(C)S(=O)(=O)c1ccc(Cl)cc1	none
COc1ccc(CN(C)C[C@@H]2OCCCC[C@H](C)Oc3ccc(NC(=O)C4CCCCC4)cc3C(=O)N([C@H](C)CO)C[C@@H]2C)cc1	none
N#C[C@H]1[C@H](c2ccccc2-c2ccc(F)cc2)[C@@H](CO)N1C(=O)NC1CCCCC1	none
CN1C(=O)c2cc(NC(=O)C3CC3)ccc2OC[C@@H]2O[C@@H](CC(=O)NCc3ccccc3F)CC[C@H]21	none
CO[C@@H]1CN(C)C(=O)c2ccc(NC(=O)C3CCCCC3)cc2OC[C@H](C)N(C)C[C@@H]1C	none
C[C@@H]1CN(C)C(=O)Cc2ccccc2O[C@H]1CN(C)C(=O)OC(C)(C)C	none
COc1ccc(S(=O)(=O)N(C)C[C@H]2Oc3ccc(NC(=O)CCN4CCOCC4)cc3CC(=O)N([C@@H](C)CO)C[C@@H]2C)cc1	none
COc1ccccc1C(=O)Nc1ccc2c(c1)C(=O)N(C)C[C@H](OC)[C@H](C)CN(C(C)=O)[C@H](C)CO2	none
COc1ccc(S(=O)(=O)N(C)C[C@H]2Oc3ccc(NC(=O)Nc4ccc(C(F)(F)F)cc4)cc3C(=O)N([C@@H](C)CO)C[C@@H]2C)cc1	BL2 CD40 inh 74[25 µM]
COc1ccc(C[C@@H]2CCc3cnnn3COCCNC2=O)cc1	none
CCc1cnc(N2[C@H](C#N)[C@H](c3ccc(C#Cc4ccccc4F)cc3)[C@@H]2CO)s1	none
N#C[C@@H]1[C@H](c2ccc(C#CC3CCCCC3)cc2)[C@@H](CO)N1C(=O)Nc1ccc(F)cc1	BL2 CD40 inh 77[25 µM]
CNc1c2cccc(C)c2nc2c(C(=O)NCCN(C)C)cccc12	BL2 CD40 inh 86
CCC(=O)N[C@@H]1CC[C@H](CC(=O)NCc2ccccc2F)O[C@@H]1CO	none
O=C(c1ccccc1)c1ccc(OCC(O)CNCc2ccc(F)cc2)cc1 (stereo not given)	none
CCOC(=O)COc1ccc2c(=O)c(-c3ccccc3)coc2c1	none
O=C(NC1=NCCS1)c1ccc(OCC2CCCO2)cc1 (stereo not given)	none
C[C@H]1CN([C@@H](C)CO)C(=O)c2cc(NC(=O)Cn3cnnn3)ccc2O[C@@H]1CN(C)S(=O)(=O)c1ccc(F)cc1	none
COc1cccc(S(=O)(=O)N(C)C[C@H]2OCc3ccccc3-c3c(n(C)c4ccccc34)C(=O)N([C@@H](C)CO)C[C@@H]2C)c1	BL2 CD40 inh 59[25 µM]
C[C@@H]1CN([C@@H](C)CO)C(=O)Cc2cc(NS(=O)(=O)c3ccc(F)cc3)ccc2O[C@@H]1CN(C)Cc1ccc(C(F)(F)F)cc1	BL2 CD40 inh 47
C[C@H]1CN(C)C(=O)Cc2ccccc2O[C@H]1CN(C)S(C)(=O)=O	none
CC(C)C#Cc1ccc([C@H]2[C@@H](CO)N(C(=O)c3ccccn3)[C@H]2C#N)cc1	BL2 CD40 inh 60.3[25 µM]
Fc1ccc(-c2nnc(Cc3nnc(-c4ccc(F)cc4)o3)o2)cc1	none
Cc1ccc(CN2C(=O)S/C(=C\c3ccccc3OCC(=O)O)C2=O)cc1	none

From PubChem BioAssay
